# Compound activity: PubChem BioAssay, Columbia University Molecular Screening Center
# The full list was thinned out, with hits kept by preference.
# VCAM1 TNFa pot – potentiators of TNFa-induced VCAM1 expression, primary screen, imaging, HUVEC, TNFa stimulus, immunofluorescence; HUVEC TNFa-stimulated VCAM-1 immunofluorescence, high-content imaging; scaled per plate to unstimulated/TNFa-only wells; activation, % at 2 µM; 93,000 tested, 0.19% active;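 active = activation above the screen mean plus 3 SD, with well images confirming the hit on visual review, cut at about 28% in these data, passing the limit was not always enough; inconclusive = activation above that limit but images do not confirm it; inactive = activation not above that limit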;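 also: signal is the number of cytoplasmic VCAM-1 stained grains per positive cell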
# VCAM1 pot confirm – potentiators of TNFa-induced VCAM1 expression, confirmation, imaging, HUVEC, triplicate retest. shares compounds with VCAM1 TNFa pot. HUVEC TNFa-stimulated VCAM-1 immunofluorescence imaging. activation, % at 2 µM. 230 tested, under 10 active. AID 1034, 2008;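 active = activation above 30% in triplicate retests at 2 µM, then confirmed by visual review of the well images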
# Numbers stand for hits; . = inactive; ? = inconclusive.
SMILES,VCAM1 TNFa pot,others
CCOC(=O)C1=C(c2ccccc2)OC(N)=C(C#N)C1c1ccco1 (stereo unspecified),.,
CC(C)c1ccc(NC(=O)c2ccc(Br)o2)cc1,.,
CCOC(=O)Cc1csc(NC(=O)c2cccnc2)n1,.,
O=C(CSc1nc2ccccc2[nH]1)Nc1cc(C(F)(F)F)ccc1N1CCOCC1,.,
O=c1c2ccccc2nc(-c2ccoc2)n1CCc1ccccc1,.,
Cc1ccc(NC(=O)CCN2C(=O)CSC2=O)cc1,.,
O=C(CC(=O)NN=C1CCCC1)NCCc1ccccc1,.,
Cc1cccc(OCC(=O)Nc2cc(C)ccc2O)c1,.,
Cc1nc2sc(C(c3ccc(Cl)cc3)N3CC(C)OC(C)C3)c(O)n2n1 (stereo unspecified),.,
CCC(C)(CC(=O)N(C)CCC#N)c1ccccc1 (stereo unspecified),.,
O=C(Cc1ccccc1)Nc1ccc2oc(-c3cccnc3)nc2c1,.,
Nc1nc(COc2ccc3ccccc3c2)cs1,.,
O=C(Nc1ccc2oc(-c3ccccc3)nc2c1)c1ccc2c(c1)OCCO2,30,VCAM1 pot confirm=.
CC1CCCC(N2CCN(C(=O)c3cccc(F)c3)CC2)C1 (stereo unspecified),.,
O=C(Nc1ccc(-c2nc3ccccc3o2)cc1)c1ccc2c(c1)OCO2,?,VCAM1 pot confirm=.
COc1ccccc1C(=O)NC(C)C(c1cccs1)N1CCN(C)CC1 (stereo unspecified),.,
COc1ccc(NC(=O)c2ccc(CN3CCN(c4ccccc4)CC3)cc2)cc1OC,?,VCAM1 pot confirm=.
Cc1ccc(S(=O)(=O)NC(=O)Nc2cc(C)ccc2F)cc1,.,
COc1ccccc1N(CC(=O)Nc1cccnc1)S(=O)(=O)c1ccccc1,.,
COc1nc(Nc2ccc(C(C)C)cc2)nc(OC)n1,47,VCAM1 pot confirm=.
COc1ccc(C)cc1NC(=O)CN(Cc1nnc(-c2ccc(Cl)cc2)o1)C1CCCC1,.,
O=C(CSc1nc2ccccc2[nH]1)Nc1ccccc1N1CCOCC1,48,VCAM1 pot confirm=.
CC1(C)Cc2c(cnn2-c2ccccc2)C(=O)/C1=N\NC(=O)c1ccccc1,34,VCAM1 pot confirm=.
O=C(CN1C(=O)CSC1=O)NC1CCCCC1,42,VCAM1 pot confirm=.
O=C(COc1ccccc1)n1nc(-c2ccc(Cl)cc2)nc1NCc1ccco1,.,
SMILES,VCAM1 TNFa pot,others
CN(C)CCCN1C(=O)C(=O)/C(=C(/O)c2ccc3c(c2)OCO3)C1c1ccccn1 (stereo unspecified),.,
O=C(Cn1cnc2ccccc2c1=O)N1CCN(Cc2ccccc2)CC1,.,
CCOC(=O)c1ccc(NC(=O)CSc2nnc(COc3ccccc3)n2C)cc1,.,
COC(=O)c1ccc(CSc2nc(N3CCOCC3)c3c(c2C#N)CC(C)(C)OC3)o1,.,
COc1ccc(-c2cc(C(=O)Nc3cc(C)n(Cc4ccc(Cl)cc4)n3)no2)cc1OC,.,
Cc1cc(SCC(N)=O)nc(SCC(=O)c2ccccc2)n1,.,
CCCCc1c(C)nn(-c2nnc3c4ccccc4n(C)c3n2)c1C,.,
COc1ccc(-n2ccnc2SCC(=O)Nc2ccccc2)cc1,81,VCAM1 pot confirm=.
COc1ccc(C(=O)/C(C)=N/O)cc1OC,.,
Nc1c(Cl)cc(Cl)cc1C(=O)OCC(=O)NC1CC1,.,
Cn1c(/N=C/c2c[nH]c3ccccc23)nc2ccccc21,.,
Cc1cccc(Oc2coc3cc(OC(=O)c4cc5ccccc5oc4=O)ccc3c2=O)c1,.,
COc1cc(NS(=O)(=O)c2ccc(NC(=O)COc3ccc(C)cc3)cc2)nc(OC)n1,.,
COc1cc2cc(Br)cc(Br)c2nc1C,.,
